Reference: PubChem BioAssay (NCATS)
Values joined by “and” are separate entries in the source; they are usually repeats but may differ in a detail not shown here. Equal values may be shown once. Records with an inconclusive call do not appear. Active and inactive are the calls of the source. Unless noted, calls come from the whole dose curve; as a rule, active = well fitted curve in the direction sought with a large enough effect; inconclusive = small, poorly fitted or top-dose-only effect, or another doubt; inactive = no such curve, though single readings can be large; an effect the other way counts as inactive or inconclusive.

How the values were obtained:
[1] = Cell Viability - Hek293 (AID 427;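 active = compounds whose dose-response curve shows a full or clear partial loss of cell viability, called from curve shape rather than a numeric limit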;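 note: potency is the fitted concentration of half-maximal effect; cells exposed to compound for 40 hours at 37 °C before reading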); settings: qHTS
How it was run: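 Luminescent ATP read-out (CellTiter-Glo, 20 min RT) after 40 hr compound exposure at 37 °C in complete medium. Signal normalized to DMSO (basal) and 100 uM tamoxifen (100% inhibition); concentration-response fitted with the standard Hill equation to give AC50.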

[2] = Cell Viability - HepG2 (AID 433; calls by dose curve;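 note: potency is the fitted concentration of half-maximal effect; potency for ATP loss meaning cytotoxicity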); settings: qHTS
How it was run: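 HepG2 cells, 1500 per well, treated 40 hr at 37 °C in complete medium; viability from intracellular ATP by CellTiter-Glo luminescence. Normalized to DMSO and 100 uM tamoxifen; AC50 from Hill fit of qHTS concentration-response.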

[3] = Cell Viability - N2a (AID 540); settings: N2a mouse neuroblastoma cell viability; activity change, negative = cytotoxicity: at 92.2 µM (top of the series);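 note: plate controls were DMSO alone for no effect and tamoxifen control for full effect; nearly all actives have a fitted effect of over 45% in size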
How it was run: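 Luminescent ATP signal (CellTiter-Glo, 20 min at room temperature) served as the viability read-out after N2a cells were treated with compounds for 40 hours at 37 °C. Concentration-response data were fitted to the Hill equation for AC50.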

[4] = Cell Viability - NIH 3T3 (AID 541); settings: NIH 3T3 cell viability, qHTS; activity change, negative = cytotoxicity: at 92.2 µM (top of the series);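 note: plate controls were DMSO alone for no effect and tamoxifen positive control for full effect; nearly all actives have a fitted effect of over 25% in size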
How it was run: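 Luminescent ATP signal (CellTiter-Glo) served as the viability read-out after NIH 3T3 cells were exposed to compounds over a concentration range for 40 hr at 37 °C. Hill-equation modelling of concentration-response data gave AC50.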

[5] = Cellular Toxicity (caspase-3) HepG2 (AID 654); settings: HepG2 caspase-3 activation, luminescence, 0% = DMSO only, 100% = tamoxifen; series mostly up to 92.2 µM;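 note: cells exposed to compound for 16 hours before reading; 0% = DMSO alone and 100% = caspase signal from 100 µM tamoxifen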
How it was run: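 Cells plated 5 hr at 37 °C, compound added, incubated 16 hr at 37 °C. Caspase-Glo 3/7 reagent followed, 20 min at room temperature, then luminescence read. Activation scored as signal increase; AC50 from Hill fit.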

[6] = Cellular Toxicity (caspase-3) MRC-5 (AID 659); settings: MRC-5 cells, luminescence, normalized: DMSO 0%, 10 µM staurosporine 100%; series mostly up to 91.7 µM
How it was run: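 MRC-5 human normal lung fibroblasts, 1500 cells/well, treated 16 h at 37 °C in complete medium. Caspase 3/7 measured by Caspase-Glo luminescence after 1 h at room temperature. Normalized to DMSO and 10 uM staurosporine; AC50 from Hill fit.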

[7] = Cellular Toxicity (caspase-3) SK-N-SH (AID 661); settings: SK-N-SH caspase-3 activation, qHTS, DMSO as zero, staurosporine as full; series mostly up to 91.7 µM
How it was run: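 Human neuroblastoma SK-N-SH, 1500 cells/well, 5 hr pre-incubation, then compound 16 hr, 37 °C. Caspase-Glo 3/7 reagent, 1 hr RT, luminescence. Norm. to DMSO/10 uM staurosporine; Hill-fit AC50.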

[8] = MultiTox-Fluor Cytotoxicity Assay - LYMP1-001 - Live Cells (AID 947); settings: LYMP1-001 lymphoblastoid cells, live-cell protease fluorescence viability; series mostly up to 92.2 µM;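 note: 0% = DMSO only and full inhibition = tetraoctylammonium bromide control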
[9] = Cell Viability - LYMP2-013 (AID 970); settings: LYMP2-013 lymphoblastoid cells viability; series mostly up to 92.2 µM; note: nearly all actives have a fitted effect of over 55% in size; note: potency is the fitted concentration of half-maximal effect
How it was run: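 qHTS; 2500 lymphoblastoid cells/well; 5 hr 37 C settle; cpd 24 hr 37 C; CellTiter-Glo, 30 min RT; luminescence. AC50 = Hill fit.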

[10] = Cell Viability - LYMP2-015 (AID 971); settings: LYMP2-015 lymphoblastoid cell viability; series mostly up to 92.2 µM;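 note: 0% = DMSO only and full effect = 92 µM tetraoctylammonium bromide; nearly all actives have a fitted effect of over 55% in size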
How it was run: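 Luminescent ATP read-out (CellTiter-Glo) served as the viability measure after lymphoblastoid cells were exposed to compounds for 24 hours at 37 C. Concentration-response data were fitted with the Hill equation to give AC50.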

[11] = Cell Viability - LYMP2-021 (AID 974); settings: LYMP2-021 lymphoblastoid cells viability; series mostly up to 92.2 µM;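 note: compound exposure lasts 24 hours at 37 °C; nearly all actives have a fitted effect of over 55% in size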; note: potency is the fitted concentration of half-maximal effect; for activity change, negative = cytotoxicity: % is set by controls: 0 for no effect and ±100 for the full control effect
How it was run: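 Plate 2500 lymphoblastoid cells per well and incubate 5 hr at 37 C. Add compounds over a concentration range and incubate 24 hr at 37 C. Add CellTiter-Glo, wait 30 min at room temperature, read luminescence.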

[12] = Cell Viability - LYMP2-025 (AID 976); settings: LYMP2-025 lymphoblastoid cell viability; series mostly up to 92.2 µM; note: potency is the fitted concentration of half-maximal effect;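 for activity change, negative = cytotoxicity: plate controls were DMSO only for no effect and tetraoctylammonium bromide control for full effect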
How it was run: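 Seed 2500 LYMP2-025 cells/well; 5 hr at 37 C; add compound; 24 hr at 37 C; add CellTiter-Glo; 30 min RT; read luminescence. AC50 from Hill-modelled concentration-response.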

[13] = Cell Viability - LYMP2-007 (AID 979); settings: LYMP2-007 lymphoblastoid cell viability; series mostly up to 92.2 µM;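 note: cells exposed to compound for 24 h before reading; nearly all actives have a fitted effect of over 60% in size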; note: potency is the fitted concentration of half-maximal effect;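 for activity change, negative = cytotoxicity: 0% = DMSO only and the negative end = 92 µM tetraoctylammonium bromide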
How it was run: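 Luminescent ATP signal (CellTiter-Glo) serves as the viability read-out after 24 hr compound treatment of lymphoblastoid cells in complete medium at 37 C. Concentration-response data were fitted to the Hill equation to give AC50 values.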

[14] = Cell Viability - LYMP2-012 (AID 982); settings: LYMP2-012 lymphoblastoid cell viability qHTS; series mostly up to 92.2 µM;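 note: cellular ATP by luciferase luminescence where a drop means cytotoxicity; cells exposed to compound for one day before reading; nearly all actives have a fitted effect of over 55% in size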; note: potency is the fitted concentration of half-maximal effect;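 for activity change, negative = cytotoxicity: 0% = DMSO only and full loss = 92 µM tetraoctylammonium bromide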
[15] = Cell Viability - LYMP2-020 (AID 986); settings: series mostly up to 92.2 µM; note: nearly all actives have a fitted effect of over 55% in size; note: potency is the fitted concentration of half-maximal effect
How it was run: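 Luminescent ATP signal (CellTiter-Glo, 30 min at room temperature) is the read-out after 24 h compound treatment of lymphoblastoid cells at 37 C. AC50 values come from Hill-equation fits across concentrations.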

[16] = target: Voltage-gated inwardly rectifying potassium channel KCNH2 (Homo sapiens) (UniProt Q12809); test: qHTS Assay for Small Molecule Inhibitors of the Human hERG Channel Activity (AID 588834); settings: U2OS BacMam hERG, FluxOR thallium flux fluorescence; series mostly up to 92.2 µM;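 note: lower thallium flux fluorescence means stronger hERG block; nearly all actives have a fitted effect of over 50% in size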; note: potency is the fitted concentration of half-maximal effect
Voltage-gated inwardly rectifying potassium channel KCNH2 (Homo sapiens), sequence (Q12809 whole entry, looked up): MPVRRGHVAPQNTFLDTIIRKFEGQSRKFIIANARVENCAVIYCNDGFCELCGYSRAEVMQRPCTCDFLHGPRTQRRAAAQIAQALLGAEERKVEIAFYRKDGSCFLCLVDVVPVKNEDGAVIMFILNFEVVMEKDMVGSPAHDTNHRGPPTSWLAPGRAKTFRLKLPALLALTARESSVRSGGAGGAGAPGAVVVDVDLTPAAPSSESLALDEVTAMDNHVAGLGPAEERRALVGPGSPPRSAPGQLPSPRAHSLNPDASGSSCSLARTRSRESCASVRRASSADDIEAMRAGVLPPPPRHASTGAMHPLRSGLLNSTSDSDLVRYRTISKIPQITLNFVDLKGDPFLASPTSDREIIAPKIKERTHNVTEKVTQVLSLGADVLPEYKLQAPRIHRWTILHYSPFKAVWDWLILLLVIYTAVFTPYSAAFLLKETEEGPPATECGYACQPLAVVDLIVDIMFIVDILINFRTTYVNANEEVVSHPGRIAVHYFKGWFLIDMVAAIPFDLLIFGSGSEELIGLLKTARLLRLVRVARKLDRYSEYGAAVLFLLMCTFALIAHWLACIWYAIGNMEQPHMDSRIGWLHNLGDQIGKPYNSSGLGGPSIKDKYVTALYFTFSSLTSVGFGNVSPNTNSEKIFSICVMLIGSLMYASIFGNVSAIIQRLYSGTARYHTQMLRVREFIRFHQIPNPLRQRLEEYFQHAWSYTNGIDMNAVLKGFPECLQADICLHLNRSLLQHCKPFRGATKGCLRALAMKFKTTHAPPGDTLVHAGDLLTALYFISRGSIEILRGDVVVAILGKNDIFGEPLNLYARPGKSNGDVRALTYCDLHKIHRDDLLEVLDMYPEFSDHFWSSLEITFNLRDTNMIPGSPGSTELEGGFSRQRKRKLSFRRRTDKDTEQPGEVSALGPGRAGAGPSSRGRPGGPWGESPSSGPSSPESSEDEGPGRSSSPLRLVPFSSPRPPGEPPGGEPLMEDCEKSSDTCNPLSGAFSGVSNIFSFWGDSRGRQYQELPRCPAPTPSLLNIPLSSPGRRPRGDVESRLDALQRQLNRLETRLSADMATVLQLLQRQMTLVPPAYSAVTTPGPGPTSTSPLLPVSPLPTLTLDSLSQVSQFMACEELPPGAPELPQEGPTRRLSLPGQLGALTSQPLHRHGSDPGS
How it was run: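 U2OS cells BacMam-transduced with hERG, 2000 cells/well, compound ~10 min at 37 °C before stimulation buffer. FluxOR thallium flux fluorescence read kinetically on FDSS; decrease indicates block; AC50 from Hill fits.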

[17] = target: Tumor necrosis factor (Homo sapiens) (UniProt P01375); test: qHTS assay to identify small molecules that stimulate Tumor Necrosis Factor-alpha (TNF-alpha) secretion (AID 651757; active = well fitted curve in the direction sought with a large enough effect in the signal ratio; the % refers to the signal ratio; note: 0% is about no effect); settings: Human cells, HTRF 665/615 ratio; series mostly up to 92.2 µM
Tumor necrosis factor (Homo sapiens), sequence (P01375 whole entry, looked up): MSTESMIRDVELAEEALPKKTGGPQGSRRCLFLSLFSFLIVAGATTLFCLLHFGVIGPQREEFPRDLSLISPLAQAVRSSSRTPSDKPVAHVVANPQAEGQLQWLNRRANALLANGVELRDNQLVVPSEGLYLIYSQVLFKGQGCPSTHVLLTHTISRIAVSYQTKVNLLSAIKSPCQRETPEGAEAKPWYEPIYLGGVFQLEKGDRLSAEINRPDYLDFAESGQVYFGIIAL
How it was run: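 Read-out is HTRF, a TR-FRET sandwich of cryptate- and XL665-labeled anti-TNF-alpha antibodies detecting cytokine secreted by THP-1 cells. Cells had been incubated with test compounds at 37 C for 17 hrs beforehand.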

[18] = qHTS assay for small molecule agonists of the antioxidant response element (ARE) signaling pathway measured by Nrf2-dependant transcriptional activity (AID 720636; active = well fitted curve in the direction sought with a large enough effect in the repeat runs; an effect the other way counts as inactive or inconclusive; note: potency is the fitted concentration of half-maximal effect;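 for activation: HepG2 cells with an ARE-driven luciferase reporter; % of control where 0% means no effect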); settings: ARE-luc HepG2, Nrf2 luciferase reporter, 16 h; series mostly up to 92.4 µM
How it was run: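 Attachment 6 hr at 37 C, then compound versus DMSO vehicle for 16 hr in ARE-luc HepG2 cells (1% dialyzed FBS); luminescence recorded 30 min after ONE-Glo addition at room temperature.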

[19] = qHTS assay for cell viability of the p53RE-bla HCT-116 cell line (AID 743292); settings: p53RE-bla HCT-116 viability, ATP luminescence, 16 h; series mostly up to 95 µM
How it was run: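 Compound-exposed HCT-116 (p53RE-bla) cells, 4,000 per well, were kept 16 h at 37 C following a 5 h preincubation. Cell number was estimated from total ATP by CellTiter-Glo luminescence read after 30 min at room temperature.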

[20] = Validation screen for inhibitors of Lassa infection (AID 463096; calls by dose curve; note: % is set by controls: 0 for no effect and ±100 for the full control effect); settings: Lassa virus infection, cell-based; series mostly up to 46.1 µM

FC(F)(F)c1ccc(Cl)cc1
inactive: Potency [1] > 92 µM | Potency [2] > 92 µM | activity change, negative = cytotoxicity [3] 6.85% | Potency [4] | outcome [5] | outcome [6] | outcome [7] | Potency [8] | Potency [9] | Potency [10] | Potency [11] | Potency [12] | Potency [13] | Potency [14] | Potency [15] | Potency [16] | Potency [17] | Potency [18] | Potency [19]

c1ccc2cc3c(cc2c1)-c1cccc2cccc-3c12
inactive: Potency [1] > 92 µM | Potency [2] > 92 µM | activity change, negative = cytotoxicity [3] -2.25% | Potency [4] | outcome [5] | outcome [6] | outcome [7] | Potency [8] | Potency [9] | Potency [10] | Potency [11] | Potency [12] | Potency [13] | Potency [14] | Potency [15] | Potency [16] | Potency [17] | Potency [19]
active: Potency [18] 9.44 µM and 8.63 µM

C#CCO
inactive: Potency [1] > 92 µM | Potency [2] > 92 µM | activity change, negative = cytotoxicity [3] -2.19% | Potency [4] | outcome [5] | outcome [6] | outcome [7] | Potency [8] | Potency [9] | Potency [10] | Potency [11] | Potency [12] | Potency [13] | Potency [14] | Potency [15] | Potency [16] | Potency [17] | Potency [18] | Potency [19]

ClC1=C(Cl)C2(Cl)C3C(Cl)C(Cl)CC3C1(Cl)C2(Cl)Cl (stereo unspecified)
inactive: Potency [2] > 92 µM | Potency [9] | Potency [11] | Potency [12] | Potency [14] | Potency [18]
active: Potency [16] 35.5 µM

O=[N+]([O-])C(Br)Br
active: Potency [9] 12.6 µM | Potency [11] 10 µM | Potency [12] 20 µM | Potency [13] 10 µM | Potency [14] 12.6 µM | Potency [15] 12.6 µM | Potency [16] 50.1 µM
inactive: outcome [7] | Potency [8]

[Cd+2].[Cl-].[Cl-]
inactive: outcome [7]
active: Potency [13] 39.8 µM | Potency [18] 841 nM

COc1c2c(nc3ccccc13)OC(C(C)(O)CO)C2 (stereo unspecified)
inactive: Potency [20]

O=C(O)CC[C@H](NC(=O)c1ccccc1C(=O)O)C(=O)O
inactive: Potency [20]

CC(=O)[C@@]1(O)CC[C@H]2C3CCC4=CC(=O)CC[C@]4(C)C3CC[C@@]21C (stereo partly specified)
inactive: Potency [20]

Nc1ncnc2c1ncn2[C@@H]1O[C@H](CO)[C@H](O)[C@H]1O
inactive: Potency [20]

CCCC1O[C@@H]2C[C@H]3[C@@H]4CCC5=CC(=O)C=C[C@]5(C)C4[C@@H](O)C[C@]3(C)[C@]2(C(=O)CO)O1 (stereo partly specified)
inactive: Potency [20]

COc1ccc2c(c1OC)C(=O)OC2C1c2c(cc3c(c2OC)OCO3)CCN1C (stereo unspecified)
inactive: Potency [20]

Nc1nc(Cl)nc2c1ncn2[C@@H]1O[C@H](CO)[C@H](O)[C@H]1O
inactive: Potency [20]

CNC(=O)[C@H]1O[C@@H](n2cnc3c(NCc4ccc(N)cc4)ncnc32)[C@H](O)[C@H]1O
inactive: Potency [20]

Nc1nc(SCc2ccc([N+](=O)[O-])cc2)c2ncn([C@@H]3O[C@H](CO)[C@H](O)[C@H]3O)c2n1
inactive: Potency [20]

CN1CCc2cc(Cl)c(O)cc2C(c2ccccc2)C1 (stereo unspecified)
inactive: Potency [20]

O=[N+]([O-])c1ccc(CSc2ncnc3c2ncn3[C@@H]2O[C@H](CO)[C@H](O)[C@H]2O)cc1
inactive: Potency [20]

CC(N)=NCCCC(N)C(=O)O (stereo unspecified)
inactive: Potency [20]

CN1CCc2c(cc(O)c(O)c2Cl)C(c2cccc(Cl)c2)C1 (stereo unspecified)
inactive: Potency [20]

Nc1ncnc2c1ncn2[C@@H]1O[C@H](C(=O)NC2CC2)[C@H](O)[C@H]1O
inactive: Potency [20]

Cc1ccccc1N1CCN(S(=O)(=O)C[C@]23CCC(CC2NC(=O)[C@@H](N)CCS(C)(=O)=O)C3(C)C)CC1 (stereo partly specified)
inactive: Potency [20]

OC[C@H]1O[C@@H](n2cnc3c(NC4CCCC4)ncnc32)[C@H](O)[C@H]1O
inactive: Potency [20]

CC[C@H](C)C(=O)O[C@H]1CCC=C2C=C[C@H](C)[C@H](CC[C@@H]3C[C@H](O)CC(=O)O3)C21 (stereo partly specified)
inactive: Potency [20]

C[C@H]1CC2[C@@H]3CCC4=CC(=O)C=C[C@]4(C)[C@@]3(Cl)[C@@H](O)C[C@]2(C)[C@@]1(O)C(=O)CO (stereo partly specified)
inactive: Potency [20]

CC(C)C1NC(=O)[C@H](CCCCN)NC(=O)[C@@H](Cc2c[nH]c3ccccc23)NC(=O)[C@H](Cc2ccc(O)cc2)NC(=O)[C@H](C)N(C)C(=O)[C@H](Cc2ccccc2)NC1=O (stereo partly specified)
inactive: Potency [20]

C[C@]12C[C@H](O)C3[C@@H](CCC4=CC(=O)CC[C@@]43C)[C@@H]1CC[C@@H]2C(=O)CO (stereo partly specified)
inactive: Potency [20]
